Experimental data published in ChEMBL document CHEMBL3988442, “University of Dundee, Small-Polar-MMV Screening Library” (2021).
Hit rate of the full screen: of about 48,000 compounds, about 13,000 (27%) showed an effect of 50% or more. The list shows a part of the results.

Test system: Wolbachia pipientis
Test: Anti-Wolbachia Cell-Based Screen
Format: functional
Set-up: scale not given: in the data most compounds retested in dose-response had high values
Conditions: 5 µM

Compound	Percent Effect [%]
O=C1COC2(CCN(Cc3ccco3)CC2)CN1Cc1cccnc1	107.7
NCC1Cc2cc(Oc3cc(F)c(CN4CCCC4)c(F)c3)ccc2O1 (stereo unspecified)	-5.798
CCc1ccc(CNC(=O)c2ccc(N3CCOC3=O)cc2)s1	-4.456
CC(=O)N(C)c1nc(CN2CCOC(Cn3cc(C)cn3)C2)cs1 (stereo unspecified)	-3.323
OC(CN1CCCCCCC1)c1ccc(F)cc1 (stereo unspecified)	-2.886
O=C(O)C(F)(F)F.O=C(O)C(F)(F)F.c1coc(CN2C[C@@H]3CN(Cc4ccoc4)CCO[C@@H]3C2)c1	116.5
CC(=O)Nc1ccc(S(=O)(=O)NC(=O)CCC2CCCO2)cc1 (stereo unspecified)	-4.56
CCN(Cc1ccc2cccc(O)c2n1)CC1CCCO1 (stereo unspecified)	12.41
Cc1noc(C)c1C(=O)N1CC[C@H]2C[C@@H](c3nccs3)O[C@@H]2C1	-4.112
CC(=O)N[C@@H](CC(C)C)C(=O)N1CCC(n2cc(CO)nn2)CC1	-15.95
CNC(=O)[C@H]1C[C@@H]2CN(S(=O)(=O)c3cccc(F)c3)C[C@@H]2N1C.O=C(O)C(F)(F)F	-6.312
Cc1cc(C)n(CC2CN(CCOc3cccc(F)c3)CCO2)n1 (stereo unspecified)	-4.27
CCSc1ccccc1C(=O)NCCn1nc(-n2cncn2)ccc1=O	112
COc1ccc(CCC2CCCN(C(=O)CCc3cc(O)no3)C2)cc1 (stereo unspecified)	6.592
Cc1nccn1-c1cc(CNC(=O)CCNC(=O)OC(C)(C)C)ccn1	-3.866
CC(C)n1nnc2c(sc3nc(N4CCOCC4)c4c(c32)CCC4)c1=O	121.1
CCNC(=O)NC(=O)CNC(C)(CC)c1nc(C)cs1 (stereo unspecified)	6.164
O=C(O)C(F)(F)F.O=C(O)C(F)(F)F.c1cncc(N2CCCn3nnc(CN4CCCCC4)c3C2)c1	109.4
CCOC(=O)C1CCN(C(=O)c2cc(F)ccc2-n2cnnn2)CC1	122.3
COC(C)(C)C(=O)N[C@H]1CN(c2nccnc2N(C)C)C[C@@H]1C(C)C	9.529
Cc1c(C(=O)NC2(C#N)CCSC2)cnn1-c1ccccc1Cl (stereo unspecified)	-17.58
Cc1occc1C(=O)N1CCc2c(CNc3ncccn3)cncc2C1.Cl	-10.41

Compound	Percent Effect [%]
CC(C)CCC(=O)NCC(=O)N1CCCCCC1c1ccco1 (stereo unspecified)	14.42
CCc1noc(CN(CC)C(=O)c2ccc3ncsc3c2)n1	-4.547
COC(=O)N1CCC(NC(=O)c2cc(S(N)(=O)=O)ccc2C)CC1	98.52
CC(C)CNC1(Cc2cc(-c3ccccc3)on2)COC1	-15.39
CNC(=O)c1cccc(NC(=O)NC(C)c2cc(C)oc2C)c1C (stereo unspecified)	-16.36
CCOc1cc(C(=O)N2CC=C(c3ccc(O)cc3)CC2)ccn1	-12.82
Cc1cccc(C2CCCN(C(=O)c3ccncc3)C2)n1 (stereo unspecified)	137.8
Cc1nc(C)c(C(=O)N2CCCc3c(F)cccc32)o1	-18.15
Cc1csc2ncc(-c3ccnc(N4CCCC4)n3)c(=O)n12	95.07
O=C1C(Nc2ncccn2)CCN1c1ccccc1OC(F)F (stereo unspecified)	-3.338
CC(=O)NCC(=O)N1CCC2(COCc3c(C)nc(N(C)C)nc32)C1 (stereo unspecified)	108.4
CCc1nc(CC)n(CC(=O)N(C)CC(F)(F)F)n1	0.1098
Cc1ccc(N2CCCC(NCc3ccncc3)C2)nn1 (stereo unspecified)	1.645
COc1ccc(S(=O)(=O)Cc2cc(C)on2)cc1	3.84
CCC(CC)CS(=O)(=O)NC(=O)C1CCC1	-17.91
COC(=O)c1cc2c(=O)[nH]c(=O)n(CCc3ccccc3)c2nc1C	-9.313
COc1cccc(NC(=O)NCC(O)c2ccc(F)cc2F)c1 (stereo unspecified)	109.6
COCCCNC(=O)c1ccccc1S(C)(=O)=O	133.8
Cn1ccnc1C(O)c1ccccc1N1CCN(Cc2ccsc2)CC1 (stereo unspecified)	129.7
O=c1cc2c(nn1CN1CCN(c3cccc(Cl)c3)CC1)CCC2	-5.597
O=C(COc1ccc(Cl)cc1)N1CCN(c2cnccn2)CC1	138.2
Nc1cc2c(nn1)CCN(C(=O)Cc1ccc3c(c1)CCCC3)C2	-1.547

Compound	Percent Effect [%]
CC(Nc1ccc(CC(=O)N(C)C)cc1)C(=O)N(C)CCC#N (stereo unspecified)	3.748
O=C(O)C(F)(F)F.O=C(O)C(F)(F)F.c1cnc(NCc2ncn3c2CN(Cc2cccnc2)CCC3)nc1	4.407
COCC1c2nnn(CC3CC3)c2CCN1C(=O)c1cccn1C (stereo unspecified)	-3.461
O=C(Cc1cccc(Cl)c1)Nc1cnccc1SCCCO	7.035
Cc1nc(C2CCCN(C(=O)c3ccoc3)C2)no1 (stereo unspecified)	101.5
Cc1ccc(CN2CCC3(CC(C(=O)NCC4CC4)=NO3)C2)cc1C (stereo unspecified)	21.96
COc1ccc(CC(=O)N2C[C@@H]3COC[C@]3(CN(C)C)C2)cc1.O=C(O)C(F)(F)F	1.592
CCC(C)N(C)CCNC(=O)c1ccccc1OCCOC (stereo unspecified)	91.86
Cc1nn(C)c(N2CCOCC2)c1CNCc1ccc2c(c1)OCO2	96.35
CC(C)(C)c1n[nH]c(C2CN(C(=O)c3cc(C4CC4)[nH]n3)CCO2)n1 (stereo unspecified)	116
COc1cccc(-c2cc(CN)ccc2F)c1F	-9.579
CN1C[C@@H](n2cnc(-c3ccccc3)c2-c2nccn2C)C[C@H]1C(=O)O	-7.865
Cc1cccc(-n2cnc(Cl)c2C(=O)O)c1	93.89
CN(Cc1cn2c(n1)CN(C(=O)c1ccc[nH]1)CC2)Cc1ccco1.O=C(O)C(F)(F)F	-0.5876
O=C(O)C(F)(F)F.O=C(O)C(F)(F)F.O=C(O)CN1CCCC2(CCN2Cc2cccc(F)c2)C1 (stereo unspecified)	109.4
Cc1occc1C(=O)N1CCCC2(CCN(c3ccsc3)C2=O)C1 (stereo unspecified)	-9.998
Cn1ccnc1CN1CCCN(C(=O)c2ccc(Cl)o2)CC1	-2.733
COCc1nc(C(=O)NS(=O)(=O)c2ccc(C)cc2C)cs1	-13.89
c1ccc(C2CN(CCc3ccncc3)CCO2)cc1 (stereo unspecified)	114.6
O=C(N1CCCC(n2cncn2)C1)C1(c2ccccc2F)CCCC1 (stereo unspecified)	104.1
CCOc1ncccc1CNC(=O)NC1CCOc2ccccc21 (stereo unspecified)	109.6
Cc1noc([C@@H]2C[C@H]3OCC[C@H]3N(Cc3cc(C)c(C)o3)C2)n1.O=C(O)C(F)(F)F	-0.5348

Compound	Percent Effect [%]
O=C(NCCCN1CCOCC1)c1ccc(-c2ccccc2)[nH]c1=O	-4.893
NCC1Cc2cc(Cl)cc(-c3cncc(C(=O)N4CCCCC4)n3)c2O1 (stereo unspecified)	0.4481
CNc1ncccc1CN1CCCCC1c1cc(C)n2ccnc2n1 (stereo unspecified)	94
O=C(NCc1ccco1)[C@H]1C[C@H]2OCC[C@H]2N(C(=O)c2ccncc2)C1.O=C(O)C(F)(F)F	-2.028
Cc1csc(N2CCN(C(=O)CCC(=O)c3ccc(C)s3)CC2)n1	7.228
COCCOC(=O)N1CC2=CC(C)(C)COc3ccc(OC)c(c32)C1	110
COc1ncccc1NC(=O)N1CCCC1c1cc(C)no1 (stereo unspecified)	-4.048
Cc1ccc(CN2CCc3[nH]nc(C(=O)N(C)C)c3C2)s1.O=C(O)C(F)(F)F.O=C(O)C(F)(F)F	-17.1
Cc1nc(CN(C)C2CCN(CC(=O)NC3CCOCC3)C2)no1 (stereo unspecified)	-6.239
Cc1ccc(NC2CCN(C(=O)COc3cccnc3)CC2)nn1	0.9961
C=C(C)COc1cccc(CNCc2nc3ccccc3c(=O)[nH]2)c1	-21.19
CN(C)C(=O)N1CCN(CCCc2ccccc2)[C@H]2CS(=O)(=O)C[C@H]21	-9.893
Cn1ccnc1CN1CCC(F)(F)C2(CCN(c3cnccn3)C2)C1.O=C(O)C(F)(F)F (stereo unspecified)	108.4
CCN(CC)C1CCN(c2nccc(C3CCCC3)n2)C1 (stereo unspecified)	2.281
COC(=O)NCc1cc2n(n1)CCCN(C(C)=O)C2	17.7
CCc1cnc(N2CC[C@@H]3CN(C(C)=O)CCO[C@@H]3C2)nc1	6.886
COc1ccnc(NCC2CN(C3CC3)CCO2)n1 (stereo unspecified)	0.4171
OC1(CNCc2noc(Cc3ccccc3)n2)CCCNC1 (stereo unspecified)	0.3473
Cc1nn(C)cc1NC(=O)CC1CCN(CCc2ccccc2)CC1	168.6
CC(C)c1nsc(N2CCn3c(nnc3-c3ccccc3)C2)n1	-7.754
Cc1n[nH]c(C2CN(CC(=O)NCCc3ccsc3)CCO2)n1 (stereo unspecified)	-13.37
CCOC(=O)N(C)C1CCN(Cc2ccsc2)CC1	-3.636

Compound	Percent Effect [%]
Cc1csc(C(C)(C)NCCNS(C)(=O)=O)n1	-2.878
O=C(c1cccnc1-n1cncn1)N1CCN(CC2CC2)CC1	-14.6
CCc1n[nH]c(C(=O)NCCn2ccnc2C)c1C	12.68
CC/C=C(/C)C(=O)NCc1ccnc(OC2CCOCC2)c1	-6.645
CC(=O)N1CCCN(C(=O)NC(C)c2csc3ccccc23)CC1 (stereo unspecified)	-8.175
CC(C)(NS(C)(=O)=O)C(=O)NCc1cccc(Br)c1	-10.37
NC(=O)CN1CCC(C(=O)NCC(O)c2cccc(F)c2)CC1 (stereo unspecified)	3.405
Cc1nc(C)n(CC2CN(c3ncnc4[nH]ccc34)CCO2)n1 (stereo unspecified)	9.938
CC(C)c1nnc(NCc2cc3n(n2)CCN(C2CCCCC2)C3)s1	8.692
O=C(NCC1CCCO1)c1nc2c(s1)CCCN2Cc1ccccc1 (stereo unspecified)	98.1
CCC(C(=O)NC(C)(C)C)n1cccc(OC)c1=O (stereo unspecified)	-8.788
CS(=O)(=O)N1CCc2[nH]cnc2C12CCN(C1CCOCC1)CC2	0.6109
CC(C1CC1)n1nccc1NC(=O)CN(C)C(=O)OC(C)(C)C (stereo unspecified)	1.565
Cc1cccnc1C(Nc1nccc(C2CCCC2)n1)C1CC1 (stereo unspecified)	-13.6
COCCOc1ncccc1C(=O)N1CCCC1Cn1cc(C)cn1 (stereo unspecified)	71.82
OCc1ccc(-c2nccn2CCC2=CCCCC2)o1	-8.705
Cc1cc(CNC(=O)CCCN2CCCCC2)n(C)n1	-11.62
Fc1ccccc1CN1CCCN(c2ccc3cc[nH]c3n2)CC1	-2.258
